Counter-ions that a name gives are not always drawn.
What was measured:
Test in all cases: Euclidean distance of Cell Painting phenotypic profile (signed KS, 77 features) to DMSO centroid (dimensionless distance); 5 or 10 uM (library dependent); higher = stronger phenotypic change vs DMSO (phenoactivity)
Conditions in all cases: 48 h
786-O = tested on: 786-O
Method in brief: (§1)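 Five cancer lines, together with a healthy fibroblast line, received library compounds for 48 h at a library-dependent 10 or 5 uM and 0.1% DMSO final. Harmony then derived 77 features from confocal 20X images (9 fields/well) of the stained cells, scoring each as a signed Kolmogorov-Smirnov statistic against same-plate vehicle wells. After plate-position correction, correlation weighting and replicate averaging at the top dose, phenoactivity was taken as each profile's Euclidean distance to the median vehicle profile.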

A549 = tested on: A549
Method in brief: as §1

DU145 = tested on: DU145
Method in brief: as §1

FB = tested on: FB
Method in brief: as §1

HEPG2 = tested on: HEPG2
Method in brief: as §1

OVCAR4 = tested on: OVCAR4
Method in brief: as §1

| Structure (SMILES) | Euclidean distance (786-O) | Euclidean distance (A549) | Euclidean distance (DU145) | Euclidean distance (FB) | Euclidean distance (HEPG2) | Euclidean distance (OVCAR4) |
| --- | --- | --- | --- | --- | --- | --- |
| C#CCN(C)Cc1ccccc1 [Pargyline hydrochloride] | 1.39 | 0.874 | 1.18 | 1.16 | 0.696 | 1.43 |
| CCC/N=C1\S/C(=C\c2ccc(OC[C@H](O)CO)c(Cl)c2)C(=O)N1c1ccccc1C [Ponesimod] | 1.96 | 1.39 | 0.669 | 1 | 1.32 | 1.26 |
| CC[C@]1(O)C[C@@H]2CN(CCc3c([nH]c4ccccc34)[C@@](C(=O)OC)(c3cc4c(cc3OC)N(C)[C@H]3[C@@](O)(C(=O)OC)[C@H](OC(C)=O)[C@]5(CC)C=CCN6CC[C@]43[C@@H]65)C2)C1 [Vinblastine sulfate] | 3.25 | 3.68 | 4.31 | 3.49 | 3.33 | 3 |
| Cc1ncc([N+](=O)[O-])n1CCO [Metronidazole] | 0.797 | 0.775 | 0.948 | 1.08 | 0.943 | 1.6 |
| NCCOB(c1ccccc1)c1ccccc1 [2-Aminoethyl Diphenylborinate (2-APB)] | 1.61 | 0.835 | 1 | 0.968 | 0.822 | 1.13 |
| CCc1c(Cl)c(O)c(Cl)c(O)c1C(=O)O[C@H]1[C@H](O)[C@H](OC)[C@H](OC/C2=C\C=C\C[C@H](O)/C(C)=C/[C@H](CC)[C@@H](O[C@@H]3OC(C)(C)[C@@H](OC(=O)C(C)C)[C@H](O)[C@@H]3O)/C(C)=C/C(C)=C/C[C@@H]([C@@H](C)O)OC2=O)O[C@@H]1C [Fidaxomicin] | 1.59 | 1.88 | 1.64 | 1.94 | 1.5 | 1.68 |
| CC(C)NCC(O)c1ccc(O)c(O)c1 (configuration not stated) [Isoproterenol sulfate dihydrate] | 1.03 | 0.632 | 2.58 | 1.23 | 0.763 | 0.894 |
| CN1CCC(=C2c3ccccc3CCc3cccnc32)CC1 [Azatadine dimaleate] | 1.51 | 1.59 | 0.544 | 1.05 | 0.437 | 1.44 |
| O=C(Cn1cnnn1)N[C@@H]1C(=O)N2C(C(=O)O)=C(CSc3nncs3)CS[C@H]12 [Ceftezole] | 1.01 | 0.658 | 0.963 | 1.09 | 0.476 | 0.782 |
| N[C@H]1C[C@@H]1c1ccc(-c2cccc(O)c2)cc1 | 1.26 | 1.27 | 1.07 | 1.18 | 0.624 | 1.45 |
| CO/N=C(\C(=O)N[C@@H]1C(=O)N2C(C(=O)[O-])=C(C[N+]3(C)CCCC3)CS[C@H]12)c1csc(N)n1 [Cefepime Dihydrochloride Monohydrate] | 1.34 | 0.501 | 0.945 | 1.1 | 0.514 | 0.878 |
| CC1(C)OC[C@@H](COC(=O)CCc2ccc(OC[C@@H](O)CNCCNC(=O)N3CCOCC3)cc2)O1 [Landiolol hydrochloride] | 1.18 | 0.835 | 1.25 | 1.04 | 0.692 | 1.25 |
| CC(C)n1nc(-c2ccc3oc(N)nc3c2)c2c(N)ncnc21 | 3.74 | 3.47 | 2.16 | 5.4 | 2.31 | 3.52 |
| CN(C)C(=O)Nc1cccc(-c2ccc(N(C)C)cc2)c1 [Atglistatin] | 1.31 | 1.47 | 1.1 | 0.894 | 0.548 | 1.33 |
| CC(=O)OCC(=O)[C@@]1(O)CC[C@H]2[C@@H]3CCC4=CC(=O)C=C[C@]4(C)[C@H]3[C@@H](O)C[C@@]21C [Prednisolone Acetate] | 1.1 | 2.13 | 2.13 | 1.96 | 0.76 | 2.1 |
| CCN1CC(CCN2CCOCC2)C(c2ccccc2)(c2ccccc2)C1=O (configuration not stated) [Doxapram HCl] | 0.672 | 0.512 | 0.481 | 0.699 | 0.498 | 0.962 |
| C=CC(=O)N1CCC(CNc2ncnc(N)c2-c2ccc(Oc3ccccc3)cc2)CC1 [Evobrutinib] | 0.935 | 0.683 | 2.24 | 0.97 | 0.714 | 0.874 |
| CC1(C)O[C@@H]2[C@@H](CO[C@@]3(COS(N)(=O)=O)OC(C)(C)O[C@@H]23)O1 [Topiramate] | 1.24 | 1.07 | 0.829 | 0.965 | 0.72 | 0.977 |
| CN[C@@H](C)C(=O)N[C@H](C(=O)N1CCC[C@H]1C(=O)Nc1snnc1-c1ccccc1)C1CCCCC1 | 0.872 | 1.58 | 0.883 | 1.38 | 0.88 | 3.41 |
| NS(=O)(=O)c1cc2c(cc1Cl)N=CNS2(=O)=O [Chlorothiazide] | 1.21 | 0.957 | 1.22 | 1.35 | 0.662 | 0.734 |
| CN(C)CCOC(c1ccccc1)c1ccccc1.Cn1c(=O)c2[nH]c(Cl)nc2n(C)c1=O [Dimenhydrinate] | 0.947 | 1 | 1.72 | 1.28 | 0.581 | 0.863 |
| CCN1CCN(Cc2ccc(Nc3ncc(F)c(-c4cc(F)c5nc(C)n(C(C)C)c5c4)n3)nc2)CC1 [Abemaciclib] | 4.11 | 4.37 | 3.65 | 4.04 | 3.81 | 3.89 |
| COc1cc2c(cc1OC)C(=O)C(CC1CCN(Cc3ccccc3)CC1)C2 (configuration not stated) [Donepezil] | 0.813 | 1.25 | 0.73 | 0.785 | 1.27 | 1.27 |
| CC1(C)S[C@@H]2[C@H](NC(=O)[C@H](N)c3ccccc3)C(=O)N2[C@H]1C(=O)OCOC(=O)[C@@H]1N2C(=O)C[C@H]2S(=O)(=O)C1(C)C [Sultamicillin] | 1.46 | 0.999 | 0.805 | 1.26 | 0.611 | 1.28 |
| OC(Cn1cncn1)(Cn1cncn1)c1ccc(F)cc1F [Fluconazole] | 1.5 | 1.3 | 1.41 | 1.35 | 0.443 | 1.44 |
| NC1=NCC2c3ccccc3Cc3ccccc3N12 (configuration not stated) [Epinastine HCl] | 1.16 | 1.15 | 1.13 | 1.2 | 0.717 | 1.43 |
| Cc1cccc(Nc2cc(Cl)nc(SCC(=O)O)n2)c1C | 1.08 | 0.839 | 0.785 | 0.914 | 0.873 | 0.647 |
